Growth data for 25 compounds are collected here from PubChem BioAssay (NCI).

Compounds without any hit were thinned out: in the full panel of roughly 83,000, 20% have a hit.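 Activity criterion: percent growth below 10, measured after cells in 96-well plates were exposed to a single compound concentration for 48 hours.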 Values without a mark were called inactive. Active and inactive are the calls of the source.

Holding throughout (test): NCI-60 one-dose screen, 48 h (100 = growth as untreated, 0 = no growth, -100 = all killed)
What all share (settings): 10 µM unless noted

In assay [1] the test system is HCT-15 colon.
Assay [2] deals with HT29 colon.
Assay [3] relates to SNB-75 CNS.
Assay [4] has as its system SNB-19 CNS.
The test system of assay [5] is U251 CNS.
Assay [6] relates to PC-3 prostate.
In assay [7] the test system is SK-MEL-5 melanoma.
The test system of assay [8] is UACC-62 melanoma.
Assay [9] deals with LOX IMVI melanoma.
Assay [10] concerns SK-MEL-28 melanoma.

As for `CC(=O)NC(C)(C)C(=O)N[C@@H](C)C(=O)NC(C)(C)C(=O)N[C@@H](C)C(=O)NC(C)(C)C(=O)N[C@@H](C)C(=O)N[C@@H](CCC(N)=O)C(=O)NC(C)(C)C(=O)N[C@H](C(=O)NC(C)(C)C(=O)NCC(=O)N[C@@H](CC(C)C)C(=O)NC(C)(C)C(=O)N1CCC[C@H]1C(=O)N[C@H](C(=O)NC(C)(C)C(=O)NC(C)(C)C(=O)N[C@@H](CCC(N)=O)C(=O)N[C@@H](CCC(N)=O)C(=O)N[C@H](CO)CC1CCCCC1)C(C)C)C(C)C`, the growth in assay [1] is 79.2% [5 µM]; in [2] it was 14.1% [5 µM]; in assay [3], 19.7% [5 µM]; in assay [4], 43.8% [5 µM]; in assay [5], 38.5% [5 µM]; in assay [6], 29.8% [5 µM]. Besides, the growth is -33.6% [5 µM] (active) in assay [7], 2.45% [5 µM] (active) in [8], 27.1% [5 µM] in assay [9] and -17.1% [5 µM] (active) in assay [10].
Turning to `COc1ccc([C@H]2[C@H](O)C(=O)N2c2cc(OC)c(OC)c(OC)c2)cc1Cl`, the growth in assay [1] was 9.77% (active); in [2] it was 1.45% (active); in [3], 58.6%; in assay [4], 29.2%; in assay [5] it was 1.42% (active); in assay [6] it was 12.6%. The growth was -12.5% (active) in assay [7], 31% in [8], 14.4% in assay [9] and 63.6% in assay [10].
Consider `O=C1[C@@H]2Cc3c([nH]c4ccccc34)[C@H](c3c(Cl)cccc3Cl)N2C(=O)CN1C1CCN(Cc2ccccc2)CC1`, for which the growth in assay [1] was -25.7% (active); in assay [2] it was 2.12% (active); in [3], 62%; in assay [4], 61.8%; in assay [5], 38.9%; in assay [6], 41.8%. The growth in assay [7] is 45.2%; in [8], 90.2%; in assay [9], -80% (active); in assay [10], 14.6%.
As for `C/C(Cc1ccc(Cl)cc1)=C(/c1ccccc1)c1ccc(OCCN)cc1`, the growth in assay [1] was 101%; in [2], 102%; in assay [3], 98.2%; in assay [4], 92.9%; in assay [5], 100%; in assay [6], 99%. Moreover, the growth was 99.1% in assay [7], 91.7% in assay [8], 98% in assay [9] and 96% in assay [10].
As for `Cn1c2ccccc2c2c3c(c4c5ccc(Br)cc5oc4c21)C(=O)N(O)C3=O`, the growth in [1] is 74.6%; in assay [2] it was 86.6%; in assay [3] it was 54.3%; in [4] it was 69.5%; in [5], 60.5%; in assay [6], 65.8%. Further, the growth in [7] is 75.6%; in assay [8], 49.2%; in [9] it was -88.8% (active); in assay [10], 105%.
Turning to `O=C(NCCCNc1cc(-c2cn(-c3ccccc3)nc2-c2cccc(O)c2)ccn1)Nc1ccc(F)cc1`, the growth in [1] was -11.7% (active); in assay [2], 3.6% (active); in assay [3], 6.84% (active); in assay [4], 26.9%; in [5] it was 3.22% (active); in [6], 16%. In addition, the growth in assay [7] is -55% (active); in assay [8], 8.05% (active); in [9] it was 6.07% (active); in assay [10] it was -61.3% (active).
For the compound `C/C(=N/Nc1nc(N/N=C(/C)c2ccc([N+](=O)[O-])cc2)nc(N2CCOCC2)n1)c1ccc([N+](=O)[O-])cc1`, the growth is 66.1% in assay [1]; 80.6% in [2]; 80.6% in assay [3]; 63.1% in assay [4]; 92.6% in [5]; 76.6% in [6]. In addition, the growth in [7] is 67.1%; in assay [8] it was 85.3%; in assay [9], 38.9%; in assay [10], 83.8%.
Consider `CNC(=O)c1cc(Oc2ccc3nc(NC(=O)c4ccc(CN5CCN(C)CC5)c(C(F)(F)F)c4)sc3c2)ccn1`, for which the growth in assay [1] was 8.89% (active); in [2], 16.1%; in assay [3], 55.1%; in [4], 75.9%; in [5], 57.1%; in [6], 47.3%. Besides, the growth was 31.4% in assay [7], 56.3% in [8], -28.2% (active) in [9] and -38.1% (active) in assay [10].
With `COc1ccc(NC(=O)[C@H](C)N)cc1C(=O)Nc1cccc(-c2cc(=O)c3c(OC)c(OC)c(OC)cc3o2)c1`, the growth in [1] is 49.6%; in [2], 69.8%; in [3] it was 84.5%; in assay [4], 65.8%; in assay [5], 56.3%; in assay [6] it was 71.6%. The growth in assay [7] was 57.9%; in assay [8], 63.5%; in assay [9] it was 49.8%; in assay [10], 88.2%.
Take `CSc1nccc(-c2c(-c3ccc(F)c(OCc4ccc(F)cc4)c3)nc3sccn23)n1`: the growth is 64.6% in assay [1]; 67.8% in assay [2]; 113% in assay [3]; 72.6% in [4]; 60.2% in assay [5]; 55.2% in [6]. For the same compound, the growth was 19.2% in assay [7], 38% in [8], 74% in assay [9] and 87.5% in assay [10].
As for `COc1ccc(CN2C(=O)/C(=C/c3nc(CO)cs3)SC2=S)cc1`, the growth in assay [1] was 64.2%; in assay [2], 107%; in assay [3], 91.7%; in assay [4] it was 93.8%; in assay [5] it was 94%; in assay [6] it was 86.5%. Further, the growth in assay [7] was 97.9%; in assay [8] it was 73.4%; in assay [9], 42.8%; in [10] it was 107%.
Take `O=S(=O)(Nc1cc(Cl)cc(Cl)c1)c1ccc(-c2cnc(C3CC3)o2)cc1`: the growth is 30.9% in assay [1]; 12.1% in [2]; -1.98% (active) in [3]; 42.9% in assay [4]; 37.4% in [5]; 27% in [6]. The growth in assay [7] was 36.9%; in assay [8], 39.1%; in assay [9], 44.8%; in assay [10], 69.9%.
`NC(=O)c1c(NC(=O)c2cccc(C(F)(F)F)c2F)sc2c1CCC(=O)C2`: the growth was 7.63% (active) in assay [1]; 8.55% (active) in assay [2]; 40.2% in [3]; 18% in assay [4]; 15.9% in assay [5]; 17.9% in [6]. Also, the growth in assay [7] is -3.83% (active); in assay [8], 11.1%; in assay [9], 19.2%; in assay [10], 33.9%.
Take `NC(N)=NS(=O)(=O)c1ccc(N=NC2C(=O)NN(c3ccccc3)C2=O)cc1` (stereo not given): the growth in assay [1] was 101%; in assay [2] it was 112%; in assay [3], 84.1%; in assay [4] it was 98.9%; in [5], 103%; in assay [6] it was 95.2%. Besides, the growth was 98.9% in assay [7], 96.1% in assay [8], 96.6% in assay [9] and 111% in assay [10].
As to `Nc1nc(N)c2c(n1)NC(c1ccc(Cl)cc1)CC(c1ccc(Nc3nc(NCCO)nc(Nc4ccc(Cl)cc4)n3)cc1)=N2` (stereo not given), the growth is 1.91% (active) in assay [1]; -21.8% (active) in [2]; 77.9% in assay [3]; 17.2% in [4]; -35.6% (active) in assay [5]; 44.1% in [6]. Moreover, the growth was 48.4% in [7], 91.2% in assay [8], -90% (active) in [9] and 103% in assay [10].
For the compound `COCCC[C@H]1O[C@@](O)([C@H](C)[C@@H]2CC(OC)C(O)/C=C(C)/C=C(C)/C=C(\C)C(OC3O[C@@H](C)[C@H](O)C(O)[C@@H]3O)C(C)/C=C(C)/C=C(OC)/C=C(\C)C(=O)O2)C(OC)C(O)[C@]1(C)O[C@H]1C[C@@H](O)[C@H](O[C@H]2C[C@](C)(O)[C@H](O)C(C)O2)C(C)O1` (stereo not given in full), the growth in assay [1] is 57.5%; in assay [2] it was 67%; in [3], 35.3%; in [4], 38.8%; in assay [5], 47%; in assay [6], 27.8%. In addition, the growth in [7] is 7.32% (active); in assay [8], 58.4%; in assay [9], 76.4%; in assay [10], 84.2%.
`CCOC(=O)C1=C(C)Nc2nc3ccccc3n2C1c1ccccc1` (stereo not given): the growth was 90.8% in assay [1]; 97.9% in assay [2]; 99.1% in assay [3]; 97.8% in assay [4]; 101% in [5]; 97.7% in [6]. Also, the growth in assay [7] was 99.3%; in assay [8], 85.7%; in assay [9], 90.4%; in assay [10] it was 109%.
With `CCN1C(=O)N(CC)C2SC(N/N=C/c3ccc(F)cc3)=NC21` (stereo not given), the growth in assay [1] is 14.9%; in assay [2], 3.77% (active); in [3] it was 38.2%; in [4], 28.1%; in [5] it was 15%; in assay [6], 30.3%. For the same compound, the growth in [7] was 15.3%; in assay [8] it was 33.6%; in [9], 14.1%; in [10], 58.9%.
For the compound `CCN1C/C(=N\S(=O)(=O)c2ccccc2)N(CC)C1=S`, the growth in assay [1] was 101%; in assay [2], 108%; in [3], 91.3%; in [4] it was 98.2%; in assay [5] it was 97.4%; in [6], 110%. Further, the growth is 102% in assay [7], 95.2% in [8], 99.3% in [9] and 104% in [10].
For `COc1ccc(Cn2cc3c(c2-c2cc(OC)c(OC)c(OC)c2)CCCc2cnoc2-3)cc1`, the growth in assay [1] was 20.1%; in assay [2] it was 14.7%; in assay [3], -17.6% (active); in assay [4] it was 23.1%; in assay [5], 28.6%; in [6], 44.4%. The growth in assay [7] is 21.6%; in assay [8], 33.9%; in [9], 35.8%; in assay [10] it was 64.4%.
For the compound `O=C1c2c(O)cc(O)cc2O[C@@H](c2ccc(O)cc2)[C@@H]1c1c(O)cc(O)c2c(=O)cc(-c3ccc(O)c(O)c3)oc12`, the growth in assay [1] was 101%; in assay [2], 101%; in assay [3], 82.6%; in assay [4], 112%; in assay [5], 110%; in [6] it was 96.1%. Besides, the growth is 99.6% in assay [7], 89.5% in assay [8], 88.9% in assay [9] and 99.1% in assay [10].
Turning to `CCc1ccc(NC(=O)N[C@@H](Cc2cccc(C)c2)C(=O)N[C@@H]2C(=O)N3CCC[C@H]3C(=O)N3CCCC[C@H]3C(=O)N[C@@H](CO)C(=O)N3C[C@H](C)C[C@H]3C(=O)O[C@H]2C)c(F)c1`, the growth in [1] was 15.5%; in assay [2], 33.5%; in assay [3], 20.4%; in assay [4] it was 28.3%; in assay [5], 31.7%; in assay [6], 17.8%. The growth in assay [7] is -29.3% (active); in assay [8], 25.9%; in assay [9], 32.8%; in assay [10], 38.1%.
With `CCOC(=O)C1=C(C)Nc2nc3ccccc3n2C1c1cccc(Br)c1` (stereo not given), the growth is 48.5% in assay [1]; 49.3% in [2]; 53.9% in [3]; 77.2% in [4]; 88.8% in [5]; 84.1% in [6]. Moreover, the growth in [7] is 80.4%; in assay [8] it was 60.3%; in [9], 82.3%; in [10] it was 84.9%.
In the case of `CN1C(=O)N(C)C2Nn3c(s/c(=C\c4ccccn4)c3=O)=NC21` (stereo not given), the growth in assay [1] was 99.9%; in assay [2], 110%; in [3], 105%; in [4], 100%; in assay [5] it was 105%; in assay [6], 99.1%. Further, the growth in assay [7] is 102%; in [8], 90.6%; in assay [9], 99.6%; in [10], 104%.
On to `COc1cc2c3c(n(CCCNC4CCCC4)c(=O)c2cc1OC)-c1cc2c(cc1C3=O)OCO2`, for which the growth in assay [1] was -68.6% (active); in assay [2], -55.1% (active); in assay [3], 84.9%; in [4] it was 46.2%; in [5], -87.9% (active); in [6], -84.7% (active). In addition, the growth was 95% in assay [7], 74% in [8], -82.3% (active) in assay [9] and 95.8% in [10].
